The nature of experiment [1]: binders of probe aFSTL3 on microarray, primary screen, stem cell growth factor project, biochemical, small-molecule microarray, fluorescence 635/667 (AID 1064).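 Further: measures binding of the biotinylated anti-FSTL3 antibody to printed compounds.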 Particulars: higher = more signal.
Experiment [2] in a line: binders from COS7 lysate, DM2A8 probe, primary screen, torsin A project, cell lysate, small-molecule microarray, fluorescence 635/667 (AID 1065). As to conditions: higher = more signal, COS7 lysate expressing mutant human TOR1A.
The nature of experiment [3]: binders of probe aFGF2 on microarray, primary screen, stem cell growth factor project, biochemical, small-molecule microarray, fluorescence 635/667 (AID 1067).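 Further: measures binding of biotinylated aFGF2 protein to printed compounds on slides; z-score merges feature fluorescence and signal-to-noise across triplicate slides.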 As to conditions: higher = more signal.
The nature of experiment [4]: binders of probe aFGF10 on microarray, primary screen, stem cell growth factor project, biochemical, small-molecule microarray, fluorescence 635/667 (AID 1071).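 Further: score merges 667 nm spot intensity and signal to noise from triplicate slides.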 Particulars: higher = more signal.
The target in experiment [5] is Neurogenic locus notch homolog protein 2 (Homo sapiens) (UniProt Q04721). Description: Notch2 binders on small-molecule microarrays, primary screen, biochemical, small-molecule microarray, 635 nm fluorescence, stem cell growth factors (AID 1073). As to conditions: Notch2 binding, higher = more signal.
Experiment [6] addresses Pro-neuregulin-1, membrane-bound isoform (Homo sapiens) (UniProt Q02297). Description: NRG1 binders on small-molecule microarrays, primary screen, psychiatric disease protein project, biochemical, small-molecule microarray, fluorescence 635/667 (AID 1075).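 Further: score combines 667 nm spot fluorescence with signal to noise.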 Particulars: NRG1 binding, 635 nm fluorescence, higher = more signal.
Experiment [7] concerns Neuregulin-1 EGF-like domain. Kind of experiment: binders of neuregulin-1 EGF-like domain, primary screen, biochemical, small-molecule microarray, 635 nm fluorescence (AID 1081).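 Further: binding of the protein to compounds printed on small-molecule microarray slides.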 Particulars: small-molecule microarray binding, higher = more signal.
The nature of experiment [8]: FRG1 promoter luciferase signal modulators, primary screen, FRG1 inhibition for FSHD, cell-based, C2C12 myotubes, firefly/Renilla luciferase, luminescence (AID 1084). As to conditions: higher = more signal, called active from +8 up or from −8 down.
Experiment [9] is described as follows: binders of probe aFST on microarray, primary screen, stem cell growth factor project, biochemical, small-molecule microarray, fluorescence 635/667 (AID 1086).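 Further: score merges 667 nm fluorescence with signal-to-noise of each printed compound spot.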 Particulars: higher = more signal.
The nature of experiment [10]: binders of probe aHhip on microarray, primary screen, stem cell growth factor project, biochemical, small-molecule microarray, fluorescence 635/667 (AID 1087).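 Further: score merges spot fluorescence at 667nm with spot signal to noise ratio.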 As to conditions: higher = more signal.
Experiment [11] deals with PRMT1 (protein arginine N-methyltransferase 1). Description: PRMT1 binders on small-molecule microarrays, primary screen, biochemical, small-molecule microarray, 635 nm fluorescence (AID 1088).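 Further: binding of Prmt1 protein to compounds spotted on small-molecule microarray slides.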 Particulars: small-molecule microarray binding, higher = more signal.
Experiment [12] in a line: yeast growth modulation, basal conditions, primary screen, YJM789 clinical isolate, OD600, 24 h (AID 1089).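 Further: growth of clinical yeast isolate S. cerevisiae YJM 789 seeded 1000 cells per well; test concentration not given here.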 Particulars: S. cerevisiae YJM789 growth, higher = more signal, called active from +8 up or from −8 down.
The nature of experiment [13]: fission yeast growth modulation, primary screen, strain 972, OD600, 24 h, no modulator (AID 1090).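 Further: basal condition with compound alone and no growth modifier present; test concentration not given here.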 As to conditions: S. pombe 972 growth, higher = more signal, called active from +8 up or from −8 down.
A short description of experiment [14]: S. cerevisiae growth modulation with rapamycin, primary screen, strain BY4716, OD600, 96 h (AID 1091). Further: test concentration not given here. As to conditions: higher = more signal, called active from +8 up or from −8 down.
The target of experiment [15] is Torsin-1A-interacting protein 2 (Homo sapiens) (UniProt Q8NFQ8). Kind of experiment: LULL1 binders on small-molecule microarray, primary screen, cell lysate, human LULL1 lysate, 635/667 nm fluorescence (AID 1092).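 Further: probe is lysate of COS7 cells overexpressing human LULL1; score merges per-feature 667 nm fluorescence with signal-to-noise.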 Particulars: hLULL1 lysate binding, 635 nm fluorescence, higher = more signal.
Experiment [16] in a line: E. coli growth modulation, two-sided OD650, primary screen, E. coli filamentation project, strain DRC41, 24 h (AID 1093).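 Further: MC1000 strain lacking acrAB efflux and sulA so SOS filamentation is blocked; test concentration not given here.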 As to conditions: OD650, 24 h, higher = more signal, called active from +8 up or from −8 down.
Experiment [17] is described as follows: small-molecule microarray binders of probe aLefty2, primary screen, biochemical, biotinylated probe, 635/667 nm fluorescence (AID 1094).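 Further: score merges spot fluorescence near 667 nm with spot signal-to-noise ratio.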 As to conditions: higher = more signal.
Experiment [18] has as its system Noggin (protein binding on small-molecule microarray). Kind of experiment: Noggin binders on small-molecule microarray, primary screen, biochemical, 635/667 nm fluorescence (AID 1095).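 Further: score merges 667 nm feature fluorescence with signal to noise over triplicate slides.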 As to conditions: 635 nm fluorescence, higher = more signal.
In experiment [19] the target is Neurogenic locus notch homolog protein 3 (Homo sapiens) (UniProt Q9UM47). Kind of experiment: NOTCH3 binders on small-molecule microarray, primary screen, biochemical, 635/667 nm fluorescence (AID 1096). Particulars: NOTCH3 binding, 635 nm fluorescence, higher = more signal.
Experiment [20] in a line: small-molecule microarray binders of probe aEGFR, primary screen, biochemical, biotinylated probe, 635/667 nm fluorescence (AID 1097).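 Further: probe is a biotinylated anti-EGFR antibody binding compounds printed on slides; score combines fluorescence near 667 nm and signal to noise of each spot.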 Particulars: higher = more signal.

The source made the active and inactive calls.

Neurogenic locus notch homolog protein 2 (Homo sapiens), sequence (Q04721 whole entry, looked up, canonical isoform): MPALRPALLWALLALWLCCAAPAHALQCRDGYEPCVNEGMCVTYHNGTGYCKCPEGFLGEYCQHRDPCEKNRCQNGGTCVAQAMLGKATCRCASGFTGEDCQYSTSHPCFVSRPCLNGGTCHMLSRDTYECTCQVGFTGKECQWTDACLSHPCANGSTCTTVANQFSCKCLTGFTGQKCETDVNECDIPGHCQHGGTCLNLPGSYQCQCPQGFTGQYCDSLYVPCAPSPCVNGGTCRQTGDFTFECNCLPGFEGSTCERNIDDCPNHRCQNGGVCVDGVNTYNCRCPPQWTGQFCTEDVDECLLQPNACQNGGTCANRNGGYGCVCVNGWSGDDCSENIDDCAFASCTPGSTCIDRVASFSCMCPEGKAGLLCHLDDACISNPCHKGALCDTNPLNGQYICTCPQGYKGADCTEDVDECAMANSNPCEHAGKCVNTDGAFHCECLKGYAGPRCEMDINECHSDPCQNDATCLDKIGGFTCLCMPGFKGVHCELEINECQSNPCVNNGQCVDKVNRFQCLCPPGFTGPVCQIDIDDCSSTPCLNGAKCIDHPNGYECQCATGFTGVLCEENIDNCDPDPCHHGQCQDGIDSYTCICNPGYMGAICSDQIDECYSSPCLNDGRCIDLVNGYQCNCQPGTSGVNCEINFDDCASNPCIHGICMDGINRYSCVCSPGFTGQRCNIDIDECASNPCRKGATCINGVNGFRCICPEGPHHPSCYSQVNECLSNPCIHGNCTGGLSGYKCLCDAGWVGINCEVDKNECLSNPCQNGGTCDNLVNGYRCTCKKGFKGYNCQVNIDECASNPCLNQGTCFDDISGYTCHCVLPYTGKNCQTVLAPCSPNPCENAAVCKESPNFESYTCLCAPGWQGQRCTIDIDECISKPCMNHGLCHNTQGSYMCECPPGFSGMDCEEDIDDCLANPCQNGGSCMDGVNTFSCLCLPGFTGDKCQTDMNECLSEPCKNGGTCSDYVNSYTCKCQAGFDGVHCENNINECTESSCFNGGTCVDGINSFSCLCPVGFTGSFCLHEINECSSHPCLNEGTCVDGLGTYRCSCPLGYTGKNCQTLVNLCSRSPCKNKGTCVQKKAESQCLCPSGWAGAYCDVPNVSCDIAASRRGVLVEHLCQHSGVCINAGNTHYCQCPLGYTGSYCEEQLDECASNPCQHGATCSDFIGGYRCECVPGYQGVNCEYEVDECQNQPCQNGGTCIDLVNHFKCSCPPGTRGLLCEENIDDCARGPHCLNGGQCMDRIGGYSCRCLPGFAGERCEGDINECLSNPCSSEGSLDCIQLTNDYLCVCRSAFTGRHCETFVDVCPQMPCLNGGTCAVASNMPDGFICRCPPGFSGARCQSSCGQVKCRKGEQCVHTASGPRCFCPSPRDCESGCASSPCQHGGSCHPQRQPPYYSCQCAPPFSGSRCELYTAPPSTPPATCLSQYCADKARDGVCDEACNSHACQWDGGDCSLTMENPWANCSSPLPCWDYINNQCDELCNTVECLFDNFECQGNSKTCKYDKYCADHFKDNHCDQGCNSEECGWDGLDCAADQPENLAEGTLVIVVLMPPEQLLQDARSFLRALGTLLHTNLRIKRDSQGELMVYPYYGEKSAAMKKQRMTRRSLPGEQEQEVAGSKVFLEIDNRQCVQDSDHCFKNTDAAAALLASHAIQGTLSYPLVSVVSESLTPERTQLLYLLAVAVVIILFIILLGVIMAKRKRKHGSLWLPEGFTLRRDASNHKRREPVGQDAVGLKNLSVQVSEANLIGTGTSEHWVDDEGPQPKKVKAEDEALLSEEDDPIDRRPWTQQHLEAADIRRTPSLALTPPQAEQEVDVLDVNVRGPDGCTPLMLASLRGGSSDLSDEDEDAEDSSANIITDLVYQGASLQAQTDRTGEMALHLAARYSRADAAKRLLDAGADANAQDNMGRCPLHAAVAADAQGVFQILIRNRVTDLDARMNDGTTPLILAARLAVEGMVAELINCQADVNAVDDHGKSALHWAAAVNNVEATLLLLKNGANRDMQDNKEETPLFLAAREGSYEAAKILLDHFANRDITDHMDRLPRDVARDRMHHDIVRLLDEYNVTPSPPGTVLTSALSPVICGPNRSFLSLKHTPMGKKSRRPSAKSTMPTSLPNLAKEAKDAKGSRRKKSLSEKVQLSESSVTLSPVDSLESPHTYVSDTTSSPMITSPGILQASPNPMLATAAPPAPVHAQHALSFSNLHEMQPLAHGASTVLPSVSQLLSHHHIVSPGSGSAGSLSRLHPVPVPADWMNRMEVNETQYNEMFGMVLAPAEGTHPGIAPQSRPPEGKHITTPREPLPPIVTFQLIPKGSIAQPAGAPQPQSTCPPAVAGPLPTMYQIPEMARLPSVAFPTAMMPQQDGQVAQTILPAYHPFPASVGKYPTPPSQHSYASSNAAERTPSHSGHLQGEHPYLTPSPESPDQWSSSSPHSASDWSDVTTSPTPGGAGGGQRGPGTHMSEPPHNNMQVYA
Pro-neuregulin-1, membrane-bound isoform (Homo sapiens), sequence (Q02297 whole entry, looked up, the tested form may be a part, canonical isoform): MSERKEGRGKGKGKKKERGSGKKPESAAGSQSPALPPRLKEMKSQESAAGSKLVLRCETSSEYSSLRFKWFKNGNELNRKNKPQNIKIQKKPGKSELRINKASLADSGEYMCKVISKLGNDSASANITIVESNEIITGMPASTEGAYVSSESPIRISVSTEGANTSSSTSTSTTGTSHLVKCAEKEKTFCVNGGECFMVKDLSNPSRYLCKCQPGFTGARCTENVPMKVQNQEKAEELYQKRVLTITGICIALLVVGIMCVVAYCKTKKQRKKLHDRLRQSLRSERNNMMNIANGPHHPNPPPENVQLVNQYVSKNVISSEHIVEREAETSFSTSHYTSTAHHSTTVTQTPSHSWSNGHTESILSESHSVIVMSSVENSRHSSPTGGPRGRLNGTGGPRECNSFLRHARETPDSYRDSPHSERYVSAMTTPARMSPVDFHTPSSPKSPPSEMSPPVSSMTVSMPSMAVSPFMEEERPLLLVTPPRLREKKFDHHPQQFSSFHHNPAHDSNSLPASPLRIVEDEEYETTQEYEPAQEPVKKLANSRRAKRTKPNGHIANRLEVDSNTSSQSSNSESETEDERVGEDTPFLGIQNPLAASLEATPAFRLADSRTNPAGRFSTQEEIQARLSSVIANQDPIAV
Torsin-1A-interacting protein 2 (Homo sapiens), sequence (Q8NFQ8 whole entry, looked up): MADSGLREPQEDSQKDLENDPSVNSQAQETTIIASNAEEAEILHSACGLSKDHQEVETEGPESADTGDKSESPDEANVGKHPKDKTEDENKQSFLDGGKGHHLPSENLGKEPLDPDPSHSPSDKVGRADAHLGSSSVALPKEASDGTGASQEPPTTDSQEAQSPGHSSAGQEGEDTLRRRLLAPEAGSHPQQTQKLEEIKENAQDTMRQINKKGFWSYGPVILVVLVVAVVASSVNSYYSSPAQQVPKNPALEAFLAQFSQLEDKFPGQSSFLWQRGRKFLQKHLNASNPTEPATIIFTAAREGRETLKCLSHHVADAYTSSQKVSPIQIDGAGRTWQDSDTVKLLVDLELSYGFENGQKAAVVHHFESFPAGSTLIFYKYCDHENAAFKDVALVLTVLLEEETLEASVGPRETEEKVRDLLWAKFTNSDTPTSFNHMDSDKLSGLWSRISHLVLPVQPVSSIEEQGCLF

For the compound `CS(=O)(=O)CCOC(=O)C1=CC(CCCO)=CC(c2ccc(CN3CCCC3)cc2)N(Cc2sc3ccccc3c2Cl)C=C1C(=O)OCCS(C)(=O)=O` (stereo not given), the composite z-score came to 0.0681 in experiment [1]; 2.14 in [2]; 0.198 in experiment [3]; 1.3 in experiment [4]; 1.62 in experiment [5]; 2.16 in experiment [6]. For the same compound, the composite z-score in [7] came to 1.22; in [9] it was 0.888; in [10], 0.0053; in [11], 1.54; in experiment [15], 2.06; in experiment [17] it was 0.27. In addition, the composite z-score in [18] stood at 0.563; in experiment [19], 1.04; in experiment [20], 0.447. Also, the z-score in experiment [8] is 0.168 (inactive); in experiment [12], -0.381 (inactive); in experiment [13] it was -5.83 (inactive); in [14], -1.41 (inactive); in experiment [16], -0.853 (inactive).
For the compound `C=CCC(OC(C)=O)[C@@H]1[C@@H](N(Cc2cccc3ccccc23)C(=O)Cc2ccc(OC)cc2)c2cc(OCCCO)ccc2N1C(=O)c1ccc(-c2ccccc2)cc1` (stereo not given in full), the composite z-score in experiment [1] is 0.112; in experiment [2], 0.0969; in [3], -0.112; in experiment [4], -0.153; in experiment [5] it was -0.0051; in experiment [6], 0.497. Further, the composite z-score in experiment [7] is -0.359; in experiment [9], 0.428; in experiment [10], -0.201; in experiment [11], 0.328; in experiment [15], 1.1; in experiment [17], -0.206. Moreover, the composite z-score in experiment [18] was -0.424; in [19], 0.0523; in experiment [20], -0.19. In addition, the z-score was -1.39 (inactive) in [8]; 0.0338 (inactive) in experiment [12]; 0.402 (inactive) in experiment [13]; -0.962 (inactive) in [14]; -0.373 (inactive) in [16].
As for `O=C(O)[C@@H]1C[C@@H]2C(=O)N3CCC[C@H]3C(=O)N2[C@@H]1c1ccc(O)cc1`, the composite z-score in [1] was 1.18; in experiment [2] it was 0.607; in [3], -0.0058; in [4], 0.0314; in [5], 0.0995; in experiment [6], 0.956. For the same compound, the composite z-score in experiment [7] worked out at 1; in experiment [9], 0.387; in experiment [10], 0.35; in [11] it was 1.56; in experiment [15], 1.34; in [17], 0.226. Further, the composite z-score in experiment [18] was 1.93; in [19], 1.01; in [20], 0.12. Also, the z-score in [8] was 7.28 (inactive); in experiment [12] it was -0.475 (inactive); in [13], -0.854 (inactive); in experiment [14], 0.0128 (inactive); in [16], 2.46 (inactive).
`NCCCCCNC(=O)[C@@H]1C[C@@H]2C(=O)N[C@@H](CCCCN)C(=O)N2[C@@H]1c1ccc(O)cc1`: the composite z-score was 0.266 in [1]; 0.726 in experiment [2]; -0.0213 in [3]; 0.491 in experiment [4]; 1.39 in experiment [5]; 2.02 in experiment [6]. The composite z-score in experiment [7] was 1.29; in [9], 0.865; in experiment [10] it was 0.23; in experiment [11] it was 1.53; in [15], 3.2; in [17], 0.303. Further, the composite z-score in experiment [18] was determined as 1.67; in [19], 0.881; in experiment [20], 0.345. Besides, the z-score in [8] is 1.08 (inactive); in [12], 1.83 (inactive); in experiment [13] it was 1.91 (inactive); in [14], 3.76 (inactive); in experiment [16] it was -0.0616 (inactive).
Consider `CC(C)[Si]1(C(C)C)OCc2cc(-c3ccc(-c4ccc(Cl)c(Cl)c4)o3)nc(-c3ccccc3)c21`, for which the composite z-score in experiment [1] was 0.695; in experiment [2], -0.464; in experiment [3], -0.147; in experiment [4], -0.818; in experiment [5], -1.65; in [6], 0.314. Moreover, the composite z-score in experiment [7] is -0.914; in [9], -0.774; in experiment [10], -0.134; in experiment [11], -0.715; in [15] it was -1.75; in [17], -0.0803. Moreover, the composite z-score is -0.401 in [18], -0.444 in experiment [19] and -0.316 in experiment [20]. Moreover, the z-score in experiment [8] was -0.358 (inactive); in experiment [12] it was 0.0932 (inactive); in experiment [13] it was -1.39 (inactive); in experiment [14] it was 0.265 (inactive); in [16], -0.184 (inactive).

The record behind these values is PubChem BioAssay.
